# In PubChem BioAssay AID372 (MTDP, 2006):
# About 770 (0.77%) of roughly 100,000 compounds were called active. The full list was thinned out, with actives kept by preference. A number with no mark means an inactive call. No stated cut-off is given here; in the data, active means inhibition above about 50%; inactive means the rest.
# Target: Gag-Pol polyprotein (Human immunodeficiency virus type 1 group M subtype B (isolate HXB2)) (UniProt P04585)
# Test: RNase H inhibition, HIV 1 Gag Pol polyprotein, FRET biochemical assay, screening (AID 372)
# Settings: HIV-1 RT RNase H, FRET RNA/DNA substrate fluorescence; at 10 µM; active compounds read high
row,Structure (SMILES),inhibition
1,O=c1oc(/C=C\c2ccccc2)nc2ccc(Cc3ccc4nc(/C=C\c5ccccc5)oc(=O)c4c3)cc12,7%
2,O=C(/C=C/c1ccc(-c2ccc(Cl)c(Cl)c2)o1)c1ccco1,2%
3,CCOC(=O)c1ccc(NC(=O)CSc2nnnn2-c2c(C)cc(C)cc2C)cc1,55% (active)
4,COC(=O)CCc1cc(C(C)(C)C)c(O)c(C(C)(C)C)c1,0%
5,O=C(Nc1ccccc1)c1ccc2c(c1)C(=O)N(c1cccc(N3C(=O)c4ccc(C(=O)Nc5ccccc5)cc4C3=O)n1)C2=O,8%
6,NC1=NC(=O)/C(=C/c2ccc(OC(=O)c3ccc(Cl)c(Cl)c3)cc2)S1,18%
7,CCN(CC)CCOc1c(Cl)cc(C)cc1Cl,2%
8,O=C(NCC1CCCO1)/C(=C/c1cccc(Oc2ccccc2)c1)NC(=O)c1ccccc1 (stereo not given),0%
9,CCOC(=O)C1=c2s/c(=C\c3cccnc3)c(=O)n2C(N)=C(C#N)C1c1cccnc1 (stereo not given),7%
10,O=S(=O)(Nc1nccs1)c1ccc(NC(=S)Nc2ccccc2)cc1,8%
11,CCCCOC(=O)c1ccc(NC(=O)COc2ccccc2Br)cc1,15%
12,O=S(=O)(NC1CCCCCCC1)c1ccc(F)cc1,7%
13,CCOc1ccc(N2C(=O)/C(=C/c3ccc(N(CC)CC)o3)C(=O)NC2=S)cc1,21%
14,O=C(Nc1ccc2oc(-c3ccc(Br)cc3)nc2c1)c1ccc(Cl)c([N+](=O)[O-])c1,58% (active)
15,CC(=O)Nc1cccc(NC(=O)c2cc(Cl)ccc2Cl)c1,56% (active)
16,O=Cc1ccc(-c2ccc(OC(F)(F)F)cc2)o1,7%
17,COc1ccc(CSCC(=O)N/N=C/c2ccccc2O)cc1,14%
18,O=C(O)c1cc(-c2ccc(C=C3C(=O)c4ccccc4C3=O)o2)ccc1O,11%
19,CC(C)(C)NCCOc1ccc(Cl)cc1Cl,0%
20,COC(=O)C1=C(C)N(C)C(=O)/C1=C\c1ccco1,11%
21,Nc1cccc(C2=Nc3cccc4cccc(c34)N2)c1,56% (active)
22,C/C(=N\Nc1ccc([N+](=O)[O-])cc1)c1ccc([N+](=O)[O-])o1,8%
23,CCOC(=O)C1=C(C)N=c2s/c(=C\c3ccc(-c4cc(C)c(C)c([N+](=O)[O-])c4)o3)c(=O)n2C1c1ccc(N(C)C)cc1 (stereo not given),56% (active)
24,O=C(/C=C/c1ccco1)Nc1nc2ccc(Br)cc2s1,59% (active)

row,Structure (SMILES),inhibition
1,COc1cc(/C=C/C(=O)c2c(-c3ccccc3)c3cc(Br)ccc3[nH]c2=O)cc(OC)c1OC,0%
2,O=C(NC(=S)Nc1cc([N+](=O)[O-])ccc1Cl)c1cccc2ccccc12,51% (active)
3,CCOc1ccccc1OCCCCOc1c(Cl)cc(C)cc1Cl,23%
4,COc1ccc(OCCOc2c(Cl)cc(/C=C3\SC(=S)NC3=O)cc2OC)cc1,47%
5,COc1cc(C(=O)Nc2ccc(/C=C/C(=O)c3ccccc3)cc2)cc(OC)c1OC,63% (active)
6,Cc1ccc2nc(-c3c(-c4ccccc4)c4cc(C)ccc4[nH]c3=O)cc(-c3ccccc3)c2c1,31%
7,O=C(Nc1ccc(Cl)cc1)Nc1cc(Cl)cc(Cl)c1,6%
8,Cc1c(Cc2ccccc2)c(=O)oc2c(C)c(OS(C)(=O)=O)ccc12,0%
9,Cc1ccc(N(CC(=O)O)S(=O)(=O)c2ccccc2)cc1Cl,4%
10,O=C1C=CC(=O)N1c1ccc(-c2nc3ccc(N4C(=O)C=CC4=O)cc3[nH]2)cc1,14%
11,Cc1ccc2oc(-c3ccc(NC(=O)c4ccc(C)c([N+](=O)[O-])c4)cc3)nc2c1,0%
12,COc1ccc2oc(=O)c(-c3csc(NC(=O)/C=C\C(=O)O)n3)cc2c1,3%
13,CC1CC(=O)C2=C(C1)OC(N)=C(C#N)C2c1ccc(C(F)(F)F)cc1 (stereo not given),2%
14,COc1ccc(/C=C/C(=O)N2c3ccc(C)cc3-c3c(ssc3=S)C2(C)C)cc1,20%
15,Brc1ccccc1OCCCCCn1ccnc1,5%
16,O=C1NC(=O)N(c2ccccc2)C(=O)/C1=C/c1cccn1-c1ccc(Br)cc1,29%
17,Cc1ccc(N2C(=O)c3ccccc3C2=O)cc1C,5%
18,COc1cc(-c2nc(-c3ccccc3)c(-c3cc([N+](=O)[O-])ccc3C)[nH]2)cc(OC)c1OC,33%
19,NC1=NC(=O)/C(=C/c2ccc(OC(=O)c3cccc([N+](=O)[O-])c3)cc2)S1,51% (active)
20,COc1cc(/C=N/c2sc3c(c2C#N)CCCC3)cc(Br)c1O,15%
21,CCOC(=O)c1sc(N/N=C/c2ccccc2O)nc1C,58% (active)
22,CN1C(=O)C(=Cc2ccc(-c3ccc(Cl)c([N+](=O)[O-])c3)o2)C(=O)N(C)C1=S,30%
23,CCOC(=O)C(=CNc1ccc(F)c(F)c1F)C(=O)OCC,10%
24,Cc1ccc(N2C(=O)NC(=O)/C(=C/c3cn(CC(=O)Nc4ccccc4)c4ccccc34)C2=O)cc1,43%

row,Structure (SMILES),inhibition
1,CCOc1ccc(NC(=O)c2ccc([N+](=O)[O-])o2)cc1,17%
2,CC1=C(C(=O)OC2CCCCC2)C(c2ccccc2[N+](=O)[O-])C2=C(CCCC2=O)N1 (stereo not given),10%
3,CCCC1(CCC)NC(=S)N(c2nc3ccccc3s2)N1,7%
4,Cc1cccc(C)c1OCCOc1ccccc1/C=C1\SC(=S)N(C)C1=O,13%
5,COc1cc(OC)c(/C=C2\C(=O)NC(=S)N(c3ccc(C)cc3)C2=O)cc1Br,4%
6,COc1ccc(N(CC(=O)Nc2cccc(OC)c2)S(=O)(=O)c2ccc(C)cc2)cc1,16%
7,O=C(Nc1ncc(S(=O)(=O)c2ccc([N+](=O)[O-])cc2)s1)c1ccccc1Cl,54% (active)
8,O=C1c2cccc3c(Cl)ccc(c23)C(=O)N1O,15%
9,CCOc1cc(C=C2C(=O)NC(=O)NC2=O)ccc1OCc1cccc2ccccc12,43%
10,c1ccc(NC2=Nc3cccc4cccc2c34)cc1,12%
11,COc1ccc(NC(=O)/C=C/c2ccc(C)o2)cc1,21%
12,CCc1ccc(N2C(=O)NC(=O)/C(=C\c3ccc(I)o3)C2=O)cc1,11%
13,CC(C)(Cc1ccc(O)cc1)NC(=O)Cc1ccccc1,6%
14,COc1cccc(C(=O)Nc2ccc(-c3cnc(-c4ccc(NC(=O)c5cccc(OC)c5)cc4)nc3)cc2)c1,50% (active)
15,COC(=O)C1=C(C)N(C)C(=O)NC1c1ccccc1I (stereo not given),5%
16,CC(C)(C)c1cc(C(=O)NCC(=O)OCC(=O)c2ccccc2)cc(C(C)(C)C)c1,18%
17,O=C(/C=C\c1ccc(-c2cc(Cl)ccc2Cl)o1)c1ccccc1,40%
18,CCCCNc1ccc2c3c(cc(=O)n2C)-c2ccccc2C(=O)c13,8%
19,COc1ccc(Cl)cc1NC(=O)C(=O)NCc1ccc(C)cc1,30%
20,O=C(O)c1cccc(-c2ccc(/C=C3\SC(=S)N(c4ccc([N+](=O)[O-])cc4)C3=O)o2)c1,12%
21,Cc1cc(=O)[nH]c(SCC(=O)c2ccc(O)c(O)c2)n1,50% (active)
22,COc1cc(/C=C2\SC(=S)N(c3cccc(Cl)c3)C2=O)ccc1O,38%
23,CN=C(Nc1ccc2c(c1)OCO2)SC1CC(=O)N(c2ccc(Cl)cc2)C1=O (stereo not given),12%
24,Cc1ccc(NC(=O)/C=C/c2ccc3c(c2)OCO3)c(C)c1,10%

row,Structure (SMILES),inhibition
1,Cc1cc2ncn(CC(O)COc3ccc(C(=O)O)cc3)c2cc1C (stereo not given),0%
2,Cc1cccnc1NC(=O)Nc1cccc(F)c1,7%
3,Cc1ccc(NC(=O)C(C)SCc2ccccc2)c(C)c1 (stereo not given),13%
4,Cc1sc(NC(=O)C2CCCCC2)c(C(N)=O)c1C,7%
5,O=C(Nc1ccc(Br)cc1)C1C2/C=C\CCCCC21 (stereo not given),9%
6,COc1ccccc1N1C(=O)/C(=C/C(C)=C/c2ccccc2)SC1=S,13%
7,Cc1ccc2nc(-c3ccc(NC(=O)CCc4ccccc4)cc3)sc2c1,5%
8,CCOc1cc(C(=S)N2CCCCC2)cc(I)c1O,59% (active)
9,CC1=C(C(=O)OCC2CCCO2)C(c2cc3c(cc2[N+](=O)[O-])OCO3)C2=C(CCCC2=O)N1 (stereo not given),6%
10,O=c1[nH]c(=S)n(-c2ccccc2)c(O)c1/C=C1/C=CC=N1,11%
11,CC1=C(C(=O)OCCc2ccccc2)C(c2ccc(C)s2)NC(=O)N1 (stereo not given),19%
12,Cc1ccc(N2C(=O)/C(=C/c3ccc(Cl)cc3)SC2=S)cc1C,5%
13,CC1=C(C(=O)Nc2ccc(C)cc2)C(c2ccc(Br)cc2)NC(=S)N1 (stereo not given),10%
14,Cc1ccc(Cl)cc1NC(=O)CN(CCc1ccccc1)S(=O)(=O)c1ccccc1,16%
15,CCOC(=O)c1c2c(n(-c3ccccc3)c1C)C=C(Br)C(=O)C2=O,58% (active)
16,Cc1ccc(C(=O)NC(=S)Nc2ccc(O)c(-c3nc4ccccc4s3)c2)cc1,37%
17,CCOC(=O)C1=C(C)N=c2s/c(=C\c3ccc(-c4cc(C)c(C)c([N+](=O)[O-])c4)o3)c(=O)n2C1c1ccc2c(c1)OCO2 (stereo not given),50% (active)
18,O=C1C(Cl)=C(Cl)C(=O)N1c1cccc(C(F)(F)F)c1,6%
19,CS(=O)(=O)N/N=C/c1ccc2c(c1)OCO2,0%
20,COc1cc2ccccc2cc1C(=O)NC(=S)Nc1cccc(-c2nc3ccccc3s2)c1C,15%
21,COc1cccc(N2C(=O)/C(=C/c3ccc(O)c(OC)c3)SC2=S)c1,22%
22,O=[N+]([O-])c1ccc(Cl)c(C=Nn2c(-c3ccc(Cl)cc3Cl)n[nH]c2=S)c1,16%
23,O=C(NCCOc1cccc2ccccc12)Nc1cccc2ccccc12,51% (active)
